According to PubChem BioAssay:
Calls of active or inactive are those of the source. Unless noted, no rule for the calls is given here.

Key:
[1] = system: Wnt5a (protein binding on small-molecule microarray); assay: small molecules binding Wnt5a protein – biophysical, small-molecule microarray, 635/667 nm fluorescence, primary screen (AID 1142); settings: 635 nm fluorescence, higher = more signal;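 also: fluorescence read at 667 nm with signal to noise per printed feature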
[2] = ATP-based viability of Huh7 replicon cells – cell-based, CellTiter-Glo luminescence, basal, 48 h, cytotoxicity control for HCV replication inhibitor project, primary screen (AID 1143); settings: higher = more signal, called active from +8 up or from −8 down;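 also: Huh7 hepatoma cells carrying a hepatitis C replication reporter with no stimulus; test concentration not given here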
[3] = Pseudomonas biofilm growth suppression – PAO1 strain, BacTiter-Glo luminescence, LB-PBS, primary screen (AID 1144); settings: P. aeruginosa PAO1 biofilm, 12 h, higher = more signal
[4] = basal CRE-LacZ reporter activity in PC12 – cell-based, unstimulated, primary screen (AID 1145); settings: no forskolin, luminescence, 4.5 h, higher = more signal, called active from +8 up or from −8 down
[5] = forskolin-driven CRE-LacZ activity in PC12 – cell-based, CRE-LacZ reporter, forskolin-stimulated, primary screen (AID 1146); settings: luminescence, 4.5 h, higher = more signal, called active from +8 up or from −8 down;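 also: PC12 cells with 6xCRE LacZ reporter stimulated by forskolin 10 µM; beta-galactosidase reporter signal reflecting CREB driven transcription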
[6] = target: Streptavidin (Streptomyces avidinii) (UniProt P22629); assay: compounds binding control protein streptavidin – biophysical, small-molecule microarray, 635/667 nm fluorescence, artefact control for SMM compound annotation, primary screen (AID 1147); settings: higher = more signal;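 also: signal reflects streptavidin binding to arrayed compounds as a control protein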
Sequence of Streptavidin (Streptomyces avidinii) (P22629 whole entry, looked up): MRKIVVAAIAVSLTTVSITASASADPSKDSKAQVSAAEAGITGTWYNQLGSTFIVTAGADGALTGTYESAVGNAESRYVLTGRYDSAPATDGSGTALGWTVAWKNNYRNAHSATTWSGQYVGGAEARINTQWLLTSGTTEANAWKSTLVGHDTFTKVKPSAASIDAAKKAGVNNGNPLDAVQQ

[7] = probe aInhba binding on compound microarray – biochemical, small-molecule microarray, 635/667 nm fluorescence, primary screen (AID 1148); settings: higher = more signal;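 also: score merges 667nm spot fluorescence with signal-to-noise for antibody binding to printed compounds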
Torsin-1A (Homo sapiens) [8] = target: Torsin-1A (Homo sapiens) (UniProt O14656); assay: TOR1A wild-type binding on microarray – cell lysate, small-molecule microarray, lysate, 635/667 nm, primary screen (AID 1149); settings: COS7 hTOR1A-WT lysate, 635 nm fluorescence, higher = more signal
Sequence of Torsin-1A (Homo sapiens) (O14656 whole entry, looked up): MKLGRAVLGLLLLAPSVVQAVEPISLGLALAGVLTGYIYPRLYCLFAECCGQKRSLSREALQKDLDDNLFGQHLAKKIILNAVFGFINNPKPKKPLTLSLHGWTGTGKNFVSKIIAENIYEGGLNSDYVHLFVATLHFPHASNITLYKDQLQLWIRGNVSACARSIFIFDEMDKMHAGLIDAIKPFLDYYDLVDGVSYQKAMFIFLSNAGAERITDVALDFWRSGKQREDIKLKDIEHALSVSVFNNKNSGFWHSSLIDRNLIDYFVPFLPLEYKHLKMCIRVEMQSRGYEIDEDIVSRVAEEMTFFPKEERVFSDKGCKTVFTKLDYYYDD

Torsin-1A (Homo sapiens) [9] = target: Torsin-1A (Homo sapiens) (UniProt O14656); assay: torsin A mutant lysate binding on microarrays – cell lysate, small-molecule microarray, COS7 lysate, 635/667 nm fluorescence, primary screen (AID 1150); settings: COS7 hTOR1A mutant lysate, 635 nm fluorescence, higher = more signal;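 also: score pools 667 nm emission and signal to noise measuring lysate protein binding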
[10] = system: Sonic hedgehog protein (Shh); assay: Sonic hedgehog microarray binding compounds – biochemical, small-molecule microarray, 635/667 nm fluorescence, primary screen (AID 1151); settings: 635 nm fluorescence, higher = more signal;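 also: Shh protein binding to compounds spotted on small-molecule microarray slides; score combines spot fluorescence intensity with signal-to-noise across triplicate slides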
[11] = optical density shifts of acrAB sulA E. coli – strain DRC41, OD650, 48 h, E. coli filamentation inducer project, primary screen (AID 1152); settings: higher = more signal, called active from +8 up or from −8 down;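 also: E. coli MC1000 strain DRC41 lacking acrAB efflux pump and sulA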
[12] = probe aLefty1 binding on compound microarray – biochemical, small-molecule microarray, 635/667 nm fluorescence, primary screen (AID 1153); settings: higher = more signal;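 also: score merges spot fluorescence with signal-to-noise ratio from the scanned slide images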
[13] = plasmodial surface anion channel blockers, osmotic lysis – cell-based, P. falciparum Indochina, OD700, 1 h, primary screen (AID 1154); settings: P. falciparum Indochina infected RBC osmotic lysis, higher = more signal, called active from +8 up or from −8 down
[14] = plasmodial surface anion channel blockers, osmotic lysis – cell-based, P. falciparum Indochina, OD700, 2 h, primary screen (AID 1155);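 also: lysis reports solute entry through the parasite surface anion channel PSAC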; settings: P. falciparum Indochina infected erythrocytes, higher = more signal, called active from +8 up or from −8 down
[15] = changes in parasitized red cell lysis, either direction – P. falciparum Indochina, OD700, 3 h, PSAC antagonist project, primary screen (AID 1156); settings: P. falciparum-infected erythrocytes, osmotic lysis, higher = more signal, called active from +8 up or from −8 down
[16] = plasmodial surface anion channel blockers, osmotic lysis – cell-based, P. falciparum Indochina, OD700, 18 h, primary screen (AID 1157); settings: P. falciparum Indochina infected erythrocytes, osmotic lysis OD700, 18 h; higher = more signal, called active from +8 up or from −8 down
[17] = S6 kinase pathway phospho-S6 level changes – cell-based, A549, cytoblot, luminescence, serum-stimulated, primary screen (AID 1158); settings: 5 h, higher = more signal;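 also: serum-stimulated A549 lung adenocarcinoma cells; signal is phosphorylated S6 detected by cytoblot immunostaining with HRP secondary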
[18] = target: NADPH oxidase 2 (Homo sapiens) (UniProt P04839); assay: compounds shifting NOX2 Amplex Red fluorescence – cell-based, HEK293-NOX2, PMA-stimulated, NOX inhibitor project, primary screen (AID 1159); settings: 45 min, higher = more signal, called active from +8 up or from −8 down; also: test concentration not given here
Sequence of NADPH oxidase 2 (Homo sapiens) (P04839 whole entry, looked up): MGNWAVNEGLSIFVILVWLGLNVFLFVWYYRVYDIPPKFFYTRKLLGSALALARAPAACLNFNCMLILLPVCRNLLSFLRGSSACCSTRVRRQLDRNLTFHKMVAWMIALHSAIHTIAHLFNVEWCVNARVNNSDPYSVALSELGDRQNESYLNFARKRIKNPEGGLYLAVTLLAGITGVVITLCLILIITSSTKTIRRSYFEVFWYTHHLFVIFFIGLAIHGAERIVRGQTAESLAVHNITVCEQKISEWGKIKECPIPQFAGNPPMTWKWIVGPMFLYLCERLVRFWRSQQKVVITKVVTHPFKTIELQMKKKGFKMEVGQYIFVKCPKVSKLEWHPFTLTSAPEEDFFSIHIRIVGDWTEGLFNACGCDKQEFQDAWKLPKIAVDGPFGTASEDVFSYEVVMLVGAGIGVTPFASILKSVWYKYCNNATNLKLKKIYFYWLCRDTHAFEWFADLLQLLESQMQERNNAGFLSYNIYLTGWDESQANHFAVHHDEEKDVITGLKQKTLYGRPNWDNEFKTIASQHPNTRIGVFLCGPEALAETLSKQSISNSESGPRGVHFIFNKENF

[19] = target: NADPH oxidase 4 (Homo sapiens) (UniProt Q9NPH5); assay: compounds shifting NOX4 Amplex Red fluorescence – cell-based, HEK293-NOX4, tetracycline-induced, NOX inhibitor project, primary screen (AID 1160); settings: HEK293-NOX4, Amplex Red H2O2 fluorescence, 45 min; higher = more signal, called active from +8 up or from −8 down
Sequence of NADPH oxidase 4 (Homo sapiens) (Q9NPH5 whole entry, looked up): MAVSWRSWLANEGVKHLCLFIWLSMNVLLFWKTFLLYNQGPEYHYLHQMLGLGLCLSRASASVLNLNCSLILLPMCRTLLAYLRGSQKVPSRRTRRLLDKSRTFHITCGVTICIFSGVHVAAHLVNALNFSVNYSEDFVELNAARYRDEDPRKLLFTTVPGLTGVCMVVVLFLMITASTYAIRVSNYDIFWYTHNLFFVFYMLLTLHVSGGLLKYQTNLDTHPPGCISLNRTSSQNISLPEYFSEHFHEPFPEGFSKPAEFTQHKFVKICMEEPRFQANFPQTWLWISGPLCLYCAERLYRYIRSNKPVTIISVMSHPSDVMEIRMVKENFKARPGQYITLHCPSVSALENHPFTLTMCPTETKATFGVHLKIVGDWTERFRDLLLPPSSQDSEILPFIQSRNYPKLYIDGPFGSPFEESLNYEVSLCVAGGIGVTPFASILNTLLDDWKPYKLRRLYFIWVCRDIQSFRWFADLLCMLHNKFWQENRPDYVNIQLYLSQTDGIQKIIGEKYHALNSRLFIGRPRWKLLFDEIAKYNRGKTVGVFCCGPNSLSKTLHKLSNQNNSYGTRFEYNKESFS

[20] = target: NADPH oxidase 5 (Homo sapiens) (UniProt Q96PH1); assay: compounds shifting NOX5 Amplex Red fluorescence – cell-based, HEK293-NOX5, NOX inhibitor project, primary screen (AID 1161); settings: HEK293-NOX5, ionomycin, 45 min, higher = more signal
Sequence of NADPH oxidase 5 (Homo sapiens) (Q96PH1 whole entry, looked up): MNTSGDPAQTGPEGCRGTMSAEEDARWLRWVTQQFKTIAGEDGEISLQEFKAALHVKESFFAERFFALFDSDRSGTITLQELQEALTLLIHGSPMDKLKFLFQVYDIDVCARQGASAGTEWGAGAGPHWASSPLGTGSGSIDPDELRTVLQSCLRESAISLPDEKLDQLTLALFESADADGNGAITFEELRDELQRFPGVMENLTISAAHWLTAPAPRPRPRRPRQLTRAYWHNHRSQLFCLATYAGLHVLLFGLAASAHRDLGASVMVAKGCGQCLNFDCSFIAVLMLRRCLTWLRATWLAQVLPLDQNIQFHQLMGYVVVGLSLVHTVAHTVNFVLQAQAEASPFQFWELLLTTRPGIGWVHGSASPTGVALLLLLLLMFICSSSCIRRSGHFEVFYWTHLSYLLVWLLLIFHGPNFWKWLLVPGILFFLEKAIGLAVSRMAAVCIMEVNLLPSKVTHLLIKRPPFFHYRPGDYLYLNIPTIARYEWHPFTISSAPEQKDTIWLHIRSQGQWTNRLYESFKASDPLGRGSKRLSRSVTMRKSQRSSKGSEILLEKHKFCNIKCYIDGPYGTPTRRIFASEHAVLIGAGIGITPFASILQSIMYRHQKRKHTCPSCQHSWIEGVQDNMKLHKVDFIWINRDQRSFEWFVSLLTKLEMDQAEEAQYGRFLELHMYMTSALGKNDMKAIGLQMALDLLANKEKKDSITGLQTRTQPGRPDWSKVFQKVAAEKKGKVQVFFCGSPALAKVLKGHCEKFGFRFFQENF

SMILES | composite z-score [1] | z-score [2] | z-score [3] | z-score [4] | z-score [5] | composite z-score [6] | composite z-score [7] | composite z-score (Torsin-1A (Homo sapiens) [8]) | composite z-score (Torsin-1A (Homo sapiens) [9]) | composite z-score [10] | z-score [11] | composite z-score [12] | z-score [13] | z-score [14] | z-score [15] | z-score [16] | z-score [17] | z-score [18] | z-score [19] | z-score [20]
C=C[C@@H](COC(=O)OC(C)(C)C)N(Cc1ccc(OC)cc1)S(=O)(=O)c1ccc(Br)cc1 | 0.0249 | -1.75 (inactive) | 0.551 (inactive) | 3.04 (inactive) | 1.88 (inactive) | 0.603 | -0.0332 | 0.604 | 0.299 | 1.57 | -1.13 (inactive) | -0.0094 | 1.4 (inactive) | -0.0352 (inactive) | -0.856 (inactive) | -0.0871 (inactive) | -0.273 | -0.348 (inactive) | 0.525 (inactive) | -1.28
COCCOC(=O)N1C(=O)[C@@]2(c3ccccc31)[C@H](c1ccccc1OCCO)N1[C@H](c3ccccc3)[C@H](c3ccccc3)OC(=O)[C@H]1[C@@H]2C(=O)N1CCN(c2ncccn2)CC1 | -0.0525 | -2.08 (inactive) | 0.235 (inactive) | -0.0688 (inactive) | 3.84 (inactive) | 0.498 | -0.0102 | 0.447 | 0.489 | 1.34 | -0.102 (inactive) | 0.0402 | 4.19 (inactive) | 2.16 (inactive) | 0.98 (inactive) | 1.49 (inactive) | -0.248 | -0.652 (inactive) | -0.44 (inactive) | 0.183
O=C1C2C=CC(C(O)CCc3ccccc3)N(Nc3ccccc3F)C2C(=O)N1c1ccccc1 (stereo not given) | 0.43 | -0.381 (inactive) | -0.315 (inactive) | -0.331 (inactive) | 0.654 (inactive) | 0.787 | 0.131 | 0.204 | 0.538 | 0.366 | -0.383 (inactive) | -0.322 | 1.87 (inactive) | 1.15 (inactive) | 0.517 (inactive) | 0.807 (inactive) | -0.638 | 0.236 (inactive) | -0.452 (inactive) | -0.449
CN1C(=O)C2C=CC(C(O)C3CC=CCC3)N(N(c3ccccc3)c3ccccc3)C2C1=O (stereo not given) | 0.155 | 0.909 (inactive) | 0.472 (inactive) | 0.629 (inactive) | 0.47 (inactive) | 0.184 | 0.027 | 0.36 | -0.368 | 0.0122 | -0.866 (inactive) | 0.329 | 0.19 (inactive) | 1.01 (inactive) | -0.255 (inactive) | 1.29 (inactive) | -0.496 | -0.625 (inactive) | 0.21 (inactive) | 0.224
COCC(=C=CC[C@@H](O)c1cccc(OCCO)c1)C[C@@H](O)c1ccccn1 | 0.0068 | 0.0726 (inactive) | 0.786 (inactive) | 0.378 (inactive) | -1.16 (inactive) | -0.229 | -0.0403 | 0.839 | 0.344 | 1.29 | 0.335 (inactive) | 0.0903 | 12 (active) | 1.42 (inactive) | 0.97 (inactive) | 0.675 (inactive) | -0.613 | 1.96 (inactive) | 0.744 (inactive) | 0.254
C=C(C)[C@@H]1CC=C(C(O)C2C=CC3C(=O)N(C)C(=O)C3N2Nc2ccccc2)CC1 (stereo not given in full) | 0.297 | 0.435 (inactive) | -0.309 (inactive) | 0.626 (inactive) | 1.26 (inactive) | 0.178 | 0.0013 | 0.425 | 0.385 | 1.89 | -1.54 (inactive) | 0.42 | 1.89 (inactive) | 0.344 (inactive) | 0.683 (inactive) | 1.59 (inactive) | -0.549 | -1.1 (inactive) | -2.76 (inactive) | -2.23
CC1(C)[C@@H]2CC(C(O)C3C=CC4C(=O)N(c5ccccc5)C(=O)C4N3Nc3ccc([N+](=O)[O-])cc3)=C[C@H]1C2 (stereo not given in full) | 0.909 | -1.2 (inactive) | -0.88 (inactive) | 0.323 (inactive) | 0.617 (inactive) | 1.18 | 0.0179 | 1.18 | 0.537 | 0.808 | -1.03 (inactive) | 0.404 | 14.3 (active) | 2.98 (inactive) | 2.92 (inactive) | 1.56 (inactive) | -0.539 | -0.0932 (inactive) | -1.02 (inactive) | -2.02
O=C1NC(=O)C2C1C=CC(C(O)c1cccs1)N2Nc1ccc(Cl)cc1Cl (stereo not given) | -0.0653 | 0.0581 (inactive) | -0.24 (inactive) | -0.136 (inactive) | -0.109 (inactive) | -0.695 | -0.118 | 0.352 | 0.112 | -0.0963 | -0.713 (inactive) | -0.012 | 2.33 (inactive) | 1.32 (inactive) | -0.0207 (inactive) | 1.34 (inactive) | -0.27 | -0.483 (inactive) | -4.81 (inactive) | -1.57
COc1cc2c(cc1O)C(c1cccs1)N(C)CC2 (stereo not given) | -0.289 | -0.0812 (inactive) | 0.134 (inactive) | -0.374 (inactive) | -0.0678 (inactive) | -1.17 | -0.218 | -1.19 | -0.597 | -0.44 | 0.158 (inactive) | -0.103 | 4.23 (inactive) | 1.17 (inactive) | -0.0863 (inactive) | 0.352 (inactive) | -0.331 | -4.66 (inactive) | -2.71 (inactive) | -2.33
